High-throughput results: PubChem BioAssay, several laboratories
IDE act = boosts human insulin-degrading enzyme activity in HEK cells; FAbeta-B cleavage, fluorescence polarization; 0% vehicle, 100% cell-free pure enzyme wells; activation, % at 5.96 µM; hit rate 0.073% among 340,000;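 active means activation above the mean of all tested compounds plus 3 SD, set per screening campaign, cut at about 17% in these data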
Target sequence (P14735 whole entry, looked up): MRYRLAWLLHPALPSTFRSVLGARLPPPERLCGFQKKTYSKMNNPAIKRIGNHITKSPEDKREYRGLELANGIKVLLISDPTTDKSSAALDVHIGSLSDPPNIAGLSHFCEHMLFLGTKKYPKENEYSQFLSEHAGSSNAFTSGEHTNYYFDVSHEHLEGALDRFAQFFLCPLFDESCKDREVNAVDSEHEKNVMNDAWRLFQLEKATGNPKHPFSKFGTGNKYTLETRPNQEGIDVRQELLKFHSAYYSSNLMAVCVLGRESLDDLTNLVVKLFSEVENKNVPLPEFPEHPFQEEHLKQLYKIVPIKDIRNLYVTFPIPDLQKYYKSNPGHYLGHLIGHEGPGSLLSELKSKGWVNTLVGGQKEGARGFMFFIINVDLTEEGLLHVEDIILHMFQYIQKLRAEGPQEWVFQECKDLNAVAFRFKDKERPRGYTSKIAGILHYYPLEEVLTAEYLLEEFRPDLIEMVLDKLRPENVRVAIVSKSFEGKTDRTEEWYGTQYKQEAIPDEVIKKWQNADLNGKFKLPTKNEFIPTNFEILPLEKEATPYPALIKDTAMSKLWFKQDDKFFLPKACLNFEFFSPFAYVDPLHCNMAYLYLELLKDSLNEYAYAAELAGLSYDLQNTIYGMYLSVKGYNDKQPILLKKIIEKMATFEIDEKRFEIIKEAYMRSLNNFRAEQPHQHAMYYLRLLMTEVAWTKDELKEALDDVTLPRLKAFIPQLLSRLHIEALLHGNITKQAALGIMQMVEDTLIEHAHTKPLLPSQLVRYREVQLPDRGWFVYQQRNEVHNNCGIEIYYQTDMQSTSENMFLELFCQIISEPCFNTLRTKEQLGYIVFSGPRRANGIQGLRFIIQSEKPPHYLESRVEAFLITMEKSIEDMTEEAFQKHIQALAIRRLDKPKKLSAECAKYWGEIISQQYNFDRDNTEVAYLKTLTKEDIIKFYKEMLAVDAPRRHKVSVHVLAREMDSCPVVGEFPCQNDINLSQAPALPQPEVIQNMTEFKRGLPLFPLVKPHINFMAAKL
IDE cell inh = inhibits human insulin-degrading enzyme in HEK cells; FAbetaB cleavage, fluorescence polarization; inhibition, % at 5.59 µM; hit rate 0.41% among 320,000;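 active means percent inhibition above the average of all tested compounds plus 3 SD, set per screening campaign, cut at about 16% in these data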;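 further: IDE supplied by intact live HEK cells; FP after avidin binding of uncleaved biotin substrate so inhibition keeps polarization high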
CRFR2-BP antag = CRF-BP/CRF-R2 complex antagonism. HEK293 CRF-R2/CRF-BP, CRF-induced calcium fluorescence. inhibition, % at 11.8 µM. hit rate 0.59% among 350,000. AID 588475;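 active means inhibition of the ligand-induced calcium signal above about 50% at the single tested concentration, limit read from the data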
cardiac RTF act = cardiac RTF calcium sensitization. P19429+P45379. IANBD-labeled TnC RTF fluorescence at EC20 calcium; 0% EC20 calcium, 100% full calcium. activation, % at 7.2 µM. hit rate 0.24% among 340,000. AID 493008;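 active means activation above the mean over all tested compounds plus 3 SD, cut at about 30% in these data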;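 further: rise in fluorescence read as greater calcium sensitivity of cardiac thin filaments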
RTF Ca sens inh = cardiac RTF calcium desensitization. inhibition, % at 7.15 µM. IANBD-labeled cardiac RTF, Ca2+ fluorescence. hit rate 0.12% among 340,000. P19429+P45379. AID 493244;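 active means inhibition above the mean inhibition of all tested compounds plus 3 SD, cut at about 17% in these data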;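 further: assay run at fixed EC70 calcium of 1.6 mM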
CRFR2-BP ag = agonists of human CRF-binding protein/CRF-R2 receptor complex; HEK293 CRF-R2/CRF-BP, calcium dye fluorescence (FLIPR); percent of saturating CRF peptide response; activation, % at 13.2 µM; hit rate 0.46% among 350,000; AID 588473;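 active means activation of at least 50%, plus an integration ratio under a set limit after plate pattern correction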
Of the large screens only hits and unclear results are named; the others gave an inactive call. This is a sample that favours compounds with a hit; in the whole collection about 1.5% have one here.

CCCc1nc2sc3ccccc3c(=O)c2c(=O)n1Cc1ccc(OC)cc1	none (no result: IDE act, cardiac RTF act, RTF Ca sens inh)
CN(C)c1ccc(/C=C/c2cc[n+](C)cc2)cc1	cardiac RTF act 47.2
O=C1CC(O)(C(F)(F)F)Oc2c1ccc1ccccc21 (centres undefined)	CRFR2-BP antag 65.0, CRFR2-BP ag 61.6
O=C(/C=C/c1cc[n+](CC(=O)c2ccc3cccc4c3c2CC4)cc1)c1ccc2cccc3c2c1CC3	RTF Ca sens inh 17
COc1ccc(N(Cc2ccccc2)C(=O)OC(C)(C)C)c(C(=O)N(C)OC)c1	none
COc1c(C(=O)Nc2ccc3[nH]c(=O)[nH]c3c2)cc2ccccc2c1Br	IDE act 20.3
COc1ccc(Oc2ccc(C(F)(F)F)cc2NC(=O)c2ccc(OC)cc2)cc1	CRFR2-BP antag 52.1
COc1ccc2nc(N3CCC(C)CC3)c(C#N)cc2c1	none
Cc1nc2ccccc2n2c(O)c(CC(=O)O)cc12	cardiac RTF act 125.2, CRFR2-BP ag 88.8
N#C/C(=C/c1ccc(N2CCCCCC2)o1)c1ccc(Cl)cc1	cardiac RTF act 36
c1ccc2c(c1)OCCOCCOCCOCCOCCOc1ccccc1OCCOCCOCCO2	CRFR2-BP antag 99.1, CRFR2-BP ag 59.7
O=C(NCc1ccc2c(c1)OCO2)c1ccc2c(c1)OCO2	none
Cc1c(N=Nc2c(-c3ccc([N+](=O)[O-])cc3)[nH]n(C(N)=S)c2=O)cccc1[N+](=O)[O-]	CRFR2-BP antag 66.1 (no result: IDE cell inh)
COc1ccc(C(=O)NC(=S)NNC(=O)c2cccc(C)c2)cc1	CRFR2-BP ag 131.3 (no result: IDE act, cardiac RTF act, RTF Ca sens inh)
COc1ccc(C)cc1S(=O)(=O)N1CCN(S(=O)(=O)c2cc(C)ccc2OC)CC1	CRFR2-BP antag 54
CC(NC(=O)CN1C(=O)NC2(CCCC2)C1=O)c1ccc(Cl)cc1Cl (centres undefined)	none
CN(C)S(=O)(=O)c1ccc(Cl)c(NC(=O)CNC2(C)CCS(=O)(=O)C2)c1 (centres undefined)	CRFR2-BP antag 113
COc1cc2ncnc(NCc3ccccc3F)c2cc1OC	none
O=C(c1ccc(Cl)c(S(=O)(=O)N2CCc3ccccc3C2)c1)N1CCN(c2ccccc2)CC1	none
Cc1ccc(S(=O)(=O)NCCC(=O)OCC(=O)N(Cc2ccccc2)C(C)(C)C)cc1	none
CCCc1nnc(NC(=O)CCC(=O)NC2CCCC2)s1	none
Cc1ccc(CNC(=O)C2CCN(C(=O)Nc3ccc(C)cc3)CC2)cc1	none (no result: IDE cell inh)
S=C(NCCc1ccccc1)N1CCC2CC1c1c(Cl)cccc12 (centres undefined)	CRFR2-BP antag 51 (no result: IDE act, IDE cell inh, cardiac RTF act, RTF Ca sens inh)
CC(=O)Nc1cc2c(cc1C(=O)C(C)C)OCCO2	none
COc1cccc(C2(c3cccc(OC)c3)CC2C(=O)Nc2ccccc2Cl)c1 (centres undefined)	CRFR2-BP antag 76.6
Cc1ccc(OCCC(=O)NNC(=O)c2ccc(Br)cc2)cc1	none
CC1CCN(C(=O)c2[nH]cnc2C(=O)N[C@@H](C)C(=O)OC(C)(C)C)CC1	CRFR2-BP antag 54.2
CCOc1ccc2[nH]c3c(N4CCc5ccccc5C4)ncnc3c2c1	IDE cell inh 28 (no result: IDE act, cardiac RTF act, RTF Ca sens inh)
COc1ccc(OC)c(/C=C2\N=C(c3ccccc3)OC2=O)c1	CRFR2-BP ag 104
O=C(CSc1nc2[nH]ncc2c(=O)[nH]1)Nc1ccc(Cl)cc1	none
O=C(c1cccc(N2CCCC2=O)c1)N1CCN(c2ccccc2)CC1	none
CCN(c1ccccc1)S(=O)(=O)c1cccc(C(=O)OCC(=O)Nc2ccc(NC(C)=O)cc2)c1	none
COc1cc(C2Nc3cccc4cccc(c34)N2)cc(OC)c1O	IDE act 28.0
CC(=O)Nc1ccc(NC(=O)C(C)OC(=O)C2CCCCC2)cc1 (centres undefined)	CRFR2-BP antag 52.1
Cc1ccc(S(=O)(=O)Nc2ccc(C(=O)N3CCCC3)cc2)cc1	none
CC(C)NC(=O)C(=O)Nc1cc2c3c(c1)C(C)C(=O)N3CCC2 (centres undefined)	none
O=C(CCc1nc2ccccc2c(=O)[nH]1)Nc1ccc(N2CCCCC2)cc1	IDE cell inh 17
CCOc1ccc(/C=C(\C#N)C(=O)NC2CC2)c(OCC)c1	CRFR2-BP antag 80.4
COC(=O)c1sc(NC(=O)c2ccc([N+](=O)[O-])o2)c(C#N)c1C	CRFR2-BP antag 73.7
Cc1cccc(C)c1NC(=S)Nc1ccc(F)cc1	CRFR2-BP antag 60
CCOc1ccc(/C=C2\SC(=S)N(NS(=O)(=O)c3ccc(C)cc3)C2=O)cc1OC	CRFR2-BP antag 50.7
O=C(NCc1ccco1)c1sc(=S)n2c1[nH]c(=O)c1ccccc12	CRFR2-BP ag 55
COc1ccc(-c2nnc(SCc3ccccn3)n2C)cc1	none
CC(C)C(=O)c1cc2c(cc1NC(=O)c1ccccc1)OCCO2	cardiac RTF act 31.0
O=C(NNC(=O)c1ccc([N+](=O)[O-])cc1)c1ccc(Br)cc1	none
CCCCC1OC23CCCCC2C(C#N)(C#N)C1(C#N)C(=N)O3 (centres undefined)	cardiac RTF act 46
COc1ccccc1OC(C)C(=O)Nc1ccc(S(=O)(=O)N2CCN(C)CC2)cc1 (centres undefined)	none
COc1ccc([C@H]2CC(=O)C=C(c3ccc(C)c(F)c3)C2)cc1	none
O=C(NCc1cc(C(F)(F)F)ccc1Cl)c1cccc2c1C(=O)c1ccc(N3CCC(N4CCCCC4)CC3)cc1S2(=O)=O	none (no result: IDE act, IDE cell inh, cardiac RTF act, RTF Ca sens inh)
COc1ccc(-c2nnc(-c3cc4ccccc4oc3=O)o2)cc1	none
CCCCN(C(=O)c1ccc(C)o1)c1c(N)n(CC(C)C)c(=O)[nH]c1=O	none
O=C(Nc1sc(-c2ccccc2)cc1C(=O)O)c1ccccc1	CRFR2-BP antag 52.4
Cc1ccccc1N(CC(=O)N1CCN(Cc2ccccc2)CC1)S(C)(=O)=O	CRFR2-BP antag 70 (no result: IDE act, IDE cell inh, cardiac RTF act, RTF Ca sens inh)
CCn1nc(C)cc1-c1nnc(Sc2ncc([N+](=O)[O-])s2)n1C	CRFR2-BP antag 97
Cc1ccc(CC(=O)NCc2cccnc2)cc1	none (no result: IDE act, CRFR2-BP antag, cardiac RTF act, RTF Ca sens inh, CRFR2-BP ag)
Cc1cc(=O)[nH]c2cc(O)ccc12	none
CCOc1ccccc1NC(=O)CCNC(=O)C1CCN(S(=O)(=O)c2ccccc2)CC1	none (no result: IDE act, IDE cell inh, cardiac RTF act, RTF Ca sens inh)
CCOC(=O)/C(=C/c1ccc(OC(=O)c2ccccc2)cc1)C(C)=O	none
COc1ccc(CNC(=O)CCc2nnc3ccc(NCCCN4CCCC4=O)nn23)cc1	none
Cc1ccc(NC(=O)CN2CCN(C(=O)c3ccco3)CC2)cc1	none
CCCC[C@@H]1CN=C(N)N1CC(C)(C)C	none
CCCN1CCN(C(=O)c2ccc(Sc3ccc(C)cc3)c(NC(C)=O)c2)CC1	none
COc1ccc(N=C(N)SCc2ccccn2)cc1	CRFR2-BP ag 61.9
COc1cccc(C2(c3cccc(OC)c3)CC2C(=O)Nc2ccc(F)cc2)c1 (centres undefined)	none
